# Laboratory results published in PubChem BioAssay.
# A number with no mark means an inactive call.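 The calls were made as follows: active = viability at or below 10% of carrier control in both of two separate runs; inconclusive = viability at or below 10% in only one of the two runs; inactive = the rest.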
# Test: reduced viability of SK-BR-3 breast cancer cells – cell-based, 24 h, human, pilot screen (AID 572);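 also: compound exposure lasted between 18 and 24 h rather than exactly 24 h; 100% = carrier-treated control wells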
# Conditions: SK-BR-3 viability, CellTiter-Glo luminescence, at 10 µM, stronger effect = lower value
row,Structure (SMILES),viability [%]
1,O=C(c1ccco1)N1CCN(C(=O)c2cc3c(s2)-c2ccccc2OC3)CC1,91
2,Cn1c(-c2ccccc2)c(CCO)c2ccccc21,97
3,CC(C)(C)OC(=O)N1CCCC1C(=O)N1CCc2ccccc21 (stereo not drawn),95.5
4,Fc1ccc(C(c2nnnn2Cc2ccco2)N2CCN(C3CCCCC3)CC2)cc1 (stereo not drawn),67
5,Cc1c(C(=O)NCc2cccnc2)oc2ccc(S(=O)(=O)N3CCCCC3)cc12,71.5
6,COc1ccc(-c2cc(C(=O)NCCc3ccccc3)no2)cc1OC,102
7,O=C(NCc1ccccc1)C1CCN(S(=O)(=O)N2CCCCCC2)CC1,85
8,CC1(C)CC(=O)C(CC2=C(O)CC(C)(C)CC2=O)=C(O)C1,95
9,Cn1c(=O)c2c(nc(SCC(=O)NCc3ccco3)n2C)n(C)c1=O,116
10,COc1ccc(-c2noc(-c3cc(Cl)ccc3Cl)n2)cc1OC,122
11,CCn1c(=O)cc(SCC(=O)NCCN2CCN(Cc3ccccc3)CC2)c2ccccc21,89
12,CC(=O)Nc1cccc(NC(=O)c2oc3ccccc3c2C)c1,81.5
13,CN1CCN(c2oc(COc3ccc(-c4ccccc4)cc3)nc2C#N)CC1,83.5
14,Clc1ccc2nc(N3CCCCC3)[nH]c2c1,90.5
15,CN1CCc2nc(SCC(=O)Nc3ccc(F)cc3)c(C#N)cc2C1,90.5
16,CCCCC(=O)NCCc1ccc(S(N)(=O)=O)cc1,104
17,Cc1onc(-c2c(Cl)cccc2Cl)c1C(=O)N1CCc2ccccc21,97
18,Cc1ccc(S(=O)(=O)NCCCCC(NC(=O)OC(C)(C)C)C(=O)O)cc1 (stereo not drawn) (tested in a mixture with another compound),91.5
19,N#CC1=C(N)SC(N)=C(C#N)C1c1ccc(C(F)(F)F)cc1,90
20,C=Cn1c(C(=O)O)cc(CC)c1-c1ccccc1,96
21,Cc1nc2cccc(C(=O)NC3CCCCC3)c2o1,100
22,O=C(CCn1nc(-c2ccc(Cl)cc2)ccc1=O)N1CCN(c2ccccn2)CC1,96.5
23,COc1ccc(-c2nnc(SCC#N)o2)cc1,104
